Holding throughout (experiment): growth (OD600 after 10 h); higher = more growth (less inhibition)
Assay [1] has as its system E. coli TESEC Alr+ wild-type control. The note with it: compound 0.1 mM; raw OD600 reference: median of DMSO wells 0.241, cell-free background 0.041. As to the method:
(§1)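 TESEC Mtb Alr E. coli, or the Alr+ wild-type control, in 384-well plates with Prestwick library compounds at 0.1 mM and 1% DMSO, across arabinose induction levels of 1E3 to 1E7 nM. Growth is read as OD600 after 10 h at 37 °C in triplicate biological replicates.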

In assay [2] the test system is E. coli TESEC Mtb Alr. The note with it: compound 0.1 mM. Here is the method: as §1
A further assay has as its system E. coli TESEC Mtb Asd. The note with it: compound 0.1 mM. Here is the method:
(§2)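 TESEC E. coli strains in which the native enzyme is deleted and replaced by arabinose-inducible Mtb Asd, DapB, CysH or TrpD, each grown in its selective medium. Strains were screened against the Prestwick library at 0.1 mM and 1% DMSO in 384-well format at low and high arabinose induction. Growth is read as OD600 after 10 h in triplicate.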

A further assay relates to E. coli TESEC Mtb DapB. Particulars: compound 0.1 mM. Here is the method:
as §2

In assay [3] the test system is E. coli TESEC Alr+ wild-type control. The note with it: compound 0.1 mM; raw OD600 reference: median of DMSO wells 0.49, cell-free background 0.052. Here is the method: (§3)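 TESEC Mtb Alr E. coli (ΔaraC ΔtolC ΔentC Δalr ΔdadX, arabinose-inducible Mtb Alr) or the Alr+ wild-type control strain, grown in defined M9-fructose medium without D-alanine in 96-well plates with Prestwick library compounds at 0.1 mM and 1% DMSO. Low Alr induction is 0.1 µM arabinose and high induction is 10 mM arabinose.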

In assay [4] the test system is E. coli TESEC Mtb Alr. The note with it: compound 0.1 mM. As to the method: as §3
The source holds these as a separate data set.

The mark [5] stands for this setting: arabinose 1000 nM, raw OD600 reference: median of DMSO wells 0.294, cell-free background 0.041.
Where [6] appears, read: arabinose 10000 nM, raw OD600 reference: median of DMSO wells 0.264, cell-free background 0.041.
The mark [7] stands for this setting: arabinose 100000 nM, raw OD600 reference: median of DMSO wells 0.201, cell-free background 0.041.
Where [8] appears, read: arabinose 1000000 nM, raw OD600 reference: median of DMSO wells 0.193, cell-free background 0.041.
Where [9] appears, read: arabinose 10000000 nM, raw OD600 reference: median of DMSO wells 0.146, cell-free background 0.041.
Where [10] appears, read: arabinose induction (level): High, raw OD600 reference: median of DMSO wells 0.331, cell-free background 0.041.
[11] abbreviates: arabinose induction (level): Low, raw OD600 reference: median of DMSO wells 0.417, cell-free background 0.041.
[12] abbreviates: arabinose induction (level): High, raw OD600 reference: median of DMSO wells […], cell-free background 0.041.
[13] abbreviates: arabinose induction (level): Low, raw OD600 reference: median of DMSO wells 0.227, cell-free background 0.041.
[14] abbreviates: arabinose 100 nM, raw OD600 reference: median of DMSO wells 0.413, cell-free background 0.052.
[15] abbreviates: arabinose 10000000 nM, raw OD600 reference: median of DMSO wells […], cell-free background 0.052.

The values below come from the supplement of paper PMC9262897, “Low-cost anti-mycobacterial drug discovery using engineered E. coli” (Nature Communications, 2022).

Counter-ions that a name gives are not always drawn. ± gives the standard deviation of the averaged measurements.

For `C[C@@H]1O[C@@H](O[C@@H]2C=C3CC[C@@H]4[C@H](CC[C@]5(C)[C@@H](c6ccc(=O)oc6)CC[C@]45O)[C@@]3(C)CC2)[C@H](O)[C@H](O)[C@H]1O` [Proscillaridin A], the growth in assay [1] came to 0.182 ± 0.0085; in the assay with E. coli TESEC Mtb Alr [2] (setting [5]), 0.247 ± 0.0077; in the assay on E. coli TESEC Mtb Alr [2] (setting [6]), 0.256 ± 0.016; with E. coli TESEC Mtb Alr [2] (setting [7]), 0.13 ± 0.0072; with E. coli TESEC Mtb Alr [2] (setting [8]), 0.108 ± 0.0053; in the assay with E. coli TESEC Mtb Alr [2] (setting [9]) it was 0.134 ± 0.0043. Also, the growth in the assay with E. coli TESEC Mtb Asd (setting [10]) amounted to 0.117 ± 0.0017; with E. coli TESEC Mtb Asd (setting [11]) it was 0.234 ± 0.021; with E. coli TESEC Mtb DapB (setting [12]), 0.163 ± 0.004; in the assay on E. coli TESEC Mtb DapB (setting [13]) it was 0.173 ± 0.019; in assay [3], 0.626 ± 0.018; in the assay on E. coli TESEC Mtb Alr [4] (setting [14]), 0.405 ± 0.009. In the assay on E. coli TESEC Mtb Alr [4] (setting [15]), this molecule showed a growth of 0.267 ± 0.0065.

In the case of `CC(=O)OCC1=C(C(=O)O)N2C(=O)[C@@H](N)[C@H]2SC1` [Cephalosporanic acid, 7-amino], the growth in assay [1] is 0.254 ± 0.0055; with E. coli TESEC Mtb Alr [2] (setting [5]), 0.295 ± 0.011; in the assay on E. coli TESEC Mtb Alr [2] (setting [6]), 0.269 ± 0.008; in the assay with E. coli TESEC Mtb Alr [2] (setting [7]) it was 0.22 ± 0.023; in the assay on E. coli TESEC Mtb Alr [2] (setting [8]), 0.205 ± 0.011; in the assay on E. coli TESEC Mtb Alr [2] (setting [9]), 0.151 ± 0.0034. Besides, the growth in the assay on E. coli TESEC Mtb Asd (setting [10]) is 0.273 ± 0.018; with E. coli TESEC Mtb Asd (setting [11]) it was 0.402 ± 0.086; in the assay with E. coli TESEC Mtb DapB (setting [12]), 0.187 ± 0.014; in the assay with E. coli TESEC Mtb DapB (setting [13]) it was 0.215 ± 0.0044; in the assay on E. coli TESEC Mtb Alr [4] (setting [14]), 0.408 ± 0.013; in the assay on E. coli TESEC Mtb Alr [4] (setting [15]), 0.356 ± 0.011.

In the case of `C[C@H](N)[C@H](O)c1ccc(O)c(O)c1` [Levonordefrin], the growth came out at 0.1755 ± 0.00087 in assay [1]; 0.276 ± 0.013 in the assay with E. coli TESEC Mtb Alr [2] (setting [5]); 0.26 ± 0.0038 with E. coli TESEC Mtb Alr [2] (setting [6]); 0.206 ± 0.0036 in the assay on E. coli TESEC Mtb Alr [2] (setting [7]); 0.118 ± 0.0043 in the assay on E. coli TESEC Mtb Alr [2] (setting [8]); 0.131 ± 0.0047 in the assay on E. coli TESEC Mtb Alr [2] (setting [9]). The growth with E. coli TESEC Mtb Asd (setting [10]) was determined as 0.194 ± 0.014; in the assay with E. coli TESEC Mtb Asd (setting [11]) it was 0.357 ± 0.0047; with E. coli TESEC Mtb DapB (setting [12]), 0.167 ± 0.003; with E. coli TESEC Mtb DapB (setting [13]) it was 0.176 ± 0.043; in the assay on E. coli TESEC Mtb Alr [4] (setting [14]) it was 0.398 ± 0.024; in the assay on E. coli TESEC Mtb Alr [4] (setting [15]), 0.371 ± 0.017.

For `Cc1cccc(C)c1NC1=NCCCS1` [Xylazine], the growth in assay [1] turned out to be 0.236 ± 0.0094; in the assay with E. coli TESEC Mtb Alr [2] (setting [5]), 0.284 ± 0.0052; with E. coli TESEC Mtb Alr [2] (setting [6]) it was 0.247 ± 0.0072; in the assay on E. coli TESEC Mtb Alr [2] (setting [7]), 0.208 ± 0.029; with E. coli TESEC Mtb Alr [2] (setting [8]) it was 0.169 ± 0.0055; in the assay on E. coli TESEC Mtb Alr [2] (setting [9]) it was 0.137 ± 0.006. Further, the growth in the assay with E. coli TESEC Mtb Asd (setting [10]) was 0.298 ± 0.051; in the assay with E. coli TESEC Mtb Asd (setting [11]), 0.34 ± 0.11; in the assay with E. coli TESEC Mtb DapB (setting [12]), 0.209 ± 0.016; in the assay with E. coli TESEC Mtb DapB (setting [13]), 0.226 ± 0.022; in the assay on E. coli TESEC Mtb Alr [4] (setting [14]), 0.424 ± 0.0078; in the assay with E. coli TESEC Mtb Alr [4] (setting [15]) it was 0.352 ± 0.023.

For `O=c1[nH]oc2c1CCNC2` [THIP Hydrochloride], the growth in assay [1] came to 0.26 ± 0.0053; in the assay on E. coli TESEC Mtb Alr [2] (setting [5]), 0.316 ± 0.0096; in the assay on E. coli TESEC Mtb Alr [2] (setting [6]), 0.266 ± 0.0055; in the assay on E. coli TESEC Mtb Alr [2] (setting [7]), 0.2 ± 0.019; in the assay with E. coli TESEC Mtb Alr [2] (setting [8]), 0.194 ± 0.014; in the assay on E. coli TESEC Mtb Alr [2] (setting [9]) it was 0.136 ± 0.0034. Moreover, the growth was found to be 0.262 ± 0.035 in the assay with E. coli TESEC Mtb Asd (setting [10]); 0.433 ± 0.04 with E. coli TESEC Mtb Asd (setting [11]); 0.2018 ± 0.0015 in the assay on E. coli TESEC Mtb DapB (setting [12]); 0.238 ± 0.014 with E. coli TESEC Mtb DapB (setting [13]); 0.539 ± 0.087 in assay [3]; 0.41 ± 0.013 with E. coli TESEC Mtb Alr [4] (setting [14]). The molecule also had a growth with E. coli TESEC Mtb Alr [4] (setting [15]) of 0.349 ± 0.018.

Regarding `NCCc1c[nH]c2ccc(O)cc12` [Serotonin hydrochloride], the growth in assay [1] is 0.231 ± 0.013; with E. coli TESEC Mtb Alr [2] (setting [5]) it was 0.297 ± 0.011; in the assay on E. coli TESEC Mtb Alr [2] (setting [6]) it was 0.269 ± 0.0069; in the assay on E. coli TESEC Mtb Alr [2] (setting [7]), 0.198 ± 0.036; in the assay with E. coli TESEC Mtb Alr [2] (setting [8]), 0.201 ± 0.0049; in the assay with E. coli TESEC Mtb Alr [2] (setting [9]) it was 0.145 ± 0.0029. The growth with E. coli TESEC Mtb Asd (setting [10]) was 0.361 ± 0.022; in the assay on E. coli TESEC Mtb Asd (setting [11]), 0.405 ± 0.091; in the assay on E. coli TESEC Mtb DapB (setting [12]), 0.209 ± 0.011; with E. coli TESEC Mtb DapB (setting [13]) it was 0.237 ± 0.0078; in the assay on E. coli TESEC Mtb Alr [4] (setting [14]) it was 0.407 ± 0.02; in the assay on E. coli TESEC Mtb Alr [4] (setting [15]) it was 0.338 ± 0.054.

With `CN(C)[C@@H]1C(=O)C(C(N)=O)=C(O)[C@@]2(O)C(=O)C3=C(O)c4c(O)cccc4[C@@](C)(O)[C@H]3[C@H](O)[C@@H]12` [Oxytetracycline dihydrate], the growth was 0.0451 ± 0.0028 in assay [1]; 0.0424 ± 0.00089 with E. coli TESEC Mtb Alr [2] (setting [5]); 0.0418 ± 0.00081 in the assay with E. coli TESEC Mtb Alr [2] (setting [6]); 0.044 ± 0.0021 in the assay on E. coli TESEC Mtb Alr [2] (setting [7]); 0.0421 ± 0.0003 in the assay with E. coli TESEC Mtb Alr [2] (setting [8]); 0.04303 ± 0.00012 in the assay with E. coli TESEC Mtb Alr [2] (setting [9]). Also, the growth in the assay on E. coli TESEC Mtb Asd (setting [10]) was determined as 0.0563 ± 0.0015; with E. coli TESEC Mtb Asd (setting [11]), 0.0587 ± 0.0032; in the assay with E. coli TESEC Mtb DapB (setting [12]) it was 0.0531 ± 0.00076; with E. coli TESEC Mtb DapB (setting [13]), 0.0536 ± 0.0012; in the assay on E. coli TESEC Mtb Alr [4] (setting [14]), 0.0627 ± 0.0022; in the assay on E. coli TESEC Mtb Alr [4] (setting [15]) it was 0.0555 ± 0.003.

For `CC(=O)OC1CN2CCC1CC2` (centres undefined) [Aceclidine Hydrochloride], the growth in assay [1] worked out at 0.257 ± 0.0078; in the assay on E. coli TESEC Mtb Alr [2] (setting [5]), 0.314 ± 0.0082; with E. coli TESEC Mtb Alr [2] (setting [6]), 0.2646 ± 0.0025; with E. coli TESEC Mtb Alr [2] (setting [7]), 0.232 ± 0.041; in the assay on E. coli TESEC Mtb Alr [2] (setting [8]), 0.174 ± 0.0042; in the assay with E. coli TESEC Mtb Alr [2] (setting [9]), 0.166 ± 0.0076. Also, the growth came to 0.22 ± 0.0099 in the assay with E. coli TESEC Mtb Asd (setting [10]); 0.306 ± 0.013 in the assay on E. coli TESEC Mtb Asd (setting [11]); 0.204 ± 0.02 in the assay with E. coli TESEC Mtb DapB (setting [12]); 0.232 ± 0.023 in the assay with E. coli TESEC Mtb DapB (setting [13]); 0.459 ± 0.015 in assay [3]; 0.41 ± 0.007 with E. coli TESEC Mtb Alr [4] (setting [14]). Moreover, the growth in the assay on E. coli TESEC Mtb Alr [4] (setting [15]) came out at 0.359 ± 0.031.
